Results on 62 molecules are retold here after PubChem BioAssay AID686979 (National Center for Advancing Translational Sciences (NCATS), 2013).

In all, about 420,000 compounds went through this assay and about 50,000 (12%) were called active. Roughly 26% stayed inconclusive and do not appear here. Calls come from the whole dose curve; as a rule, active = well fitted inhibition curve with a large enough effect; inconclusive = small, poorly fitted or top-dose-only effect; inactive = flat fitted curve, though single readings scatter. Shown is part of a subset that was picked to be rich in actives.
% is set by controls: 0 for no effect and ±100 for the full control effect; potency is the fitted concentration of half-maximal effect.

A short description of the test: qHTS for Inhibitors of human tyrosyl-DNA phosphodiesterase 1 (TDP1): qHTS in cells in presence of CPT. Note: nearly all actives have a fitted effect of over 55% in size. Conditions: chicken DT40 Tdp1-/-;hTDP1 cells + 20 nM CPT, ATP luminescence, 48 h; series mostly up to 46.2 µM; activity change, negative = growth inhibition: at the top concentration. Put shortly:
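Cell growth measured by CellTiter-Glo luminescence after a minimum 48 h, 37 C compound exposure with 20 nM CPT in Tdp1-knockout DT40 cells stably expressing hTDP1, seeded 400/well; qHTS titration format.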
A general note: qHTS replaces the single test concentration by a dilution series.
As for `COc1ccccc1NC(=O)c1c(Br)cnn1C`, the “activity change, negative = growth inhibition” value is -14.9% (inactive).
On the same count and under the same terms, to `O=C(NCCCN1CCOCC1)c1ccc(N2CCCC2)c([N+](=O)[O-])c1` belongs 13.4% (inactive).
For `COc1ccc(CC(=O)N2N=C(C)CC2(O)C(F)(F)F)cc1` (configuration not stated), the Potency was 2.91 µM (active).
As to `CCOc1ccc(N/C=C/C(=O)c2cc(OC)c(OC)c(OC)c2)cc1`, the Potency is 14.6 µM (active).
Regarding `CCc1ccc(CN2C(=O)c3ccccc3C2C(=O)NCC2CCCO2)cc1` (configuration not stated), the “activity change, negative = growth inhibition” value is 6.59% (inactive).
The same measure, in the same setting: next, `CC(c1ccccn1)N(CCN(C)C)C(=S)Nc1ccccc1F` (configuration not stated): -0.383% (inactive).
For `CC(C)CC[n+]1ccn(C2=C([O-])c3ccccc3C(=O)/C2=N\S(=O)(=O)c2ccccc2)c1`, the Potency was 11.6 µM (active).
Turning to `O=C(CNCc1ccc(Cl)cc1)Nc1cccc(C(=O)O)c1`, the “activity change, negative = growth inhibition” value was -7.19% (inactive).
Regarding `Cc1cc(C)c(OCC(=O)N(Cc2cccs2)C2CCS(=O)(=O)C2)c(C)c1` (configuration not stated), the “activity change, negative = growth inhibition” value was 4.02% (inactive).
Still for that read-out and setting: next, `O=c1[nH]c(/C=C/c2cccc(Br)c2)nc2ccccc12`: -19.5% (inactive).
Same read-out and setting: next, `Cc1ccccc1N(C(=O)CNC(=O)c1cccs1)C(C(=O)NC1CCCC1)c1ccncc1` (configuration not stated): 0.575% (inactive).
Regarding `COC(=O)c1ccc(NC(=O)CSc2nnc(C3CC3)n2C)cc1`, the “activity change, negative = growth inhibition” value is 6.22% (inactive).
Take `CC1(C)CCSC(/C=C/c2ccccc2)=N1`: the Potency is 4.61 µM (active).
`COc1ccc(NS(=O)(=O)c2ccc(N3CCN(CCO)CC3)c([N+](=O)[O-])c2)cc1`: the Potency was 9.2 µM (active).
Regarding `Cc1ccnc(-n2sc3ccccc3c2=O)n1`, the Potency is 7.31 µM (active).
Regarding `COc1ccc(CC(=O)NCc2nnc(SCC(=O)Nc3ncc(C)s3)n2C)cc1`, the Potency was 16.4 µM (active).
The same measure, in the same setting: to `Cn1c(-c2ccco2)nc2cc3ccccc3cc21` belongs 11.6 µM (active).
`O=C1CCC[C@@H]2C[C@@]3(C[C@@H]4CCN1[C@H]24)Nc1ccccc1NC3=NCc1ccccc1`: the “activity change, negative = growth inhibition” value is -16.3% (inactive).
Still for that read-out and setting: to `O=C1CCC(C(=O)N2CCCCO2)CN1Cc1cccc(C(F)(F)F)c1` (configuration not stated) belongs -1.38% (inactive).
Same read-out and setting: to `CCCn1nc2cc(C(=O)NCc3ccccc3)ccc2c1OCC` belongs -13.4% (inactive); to `C/C(Cc1ccccc1)=N\NC(=O)CNC(=O)c1ccccc1Cl`, -4.25% (inactive).
On the same count and under the same terms, next, `O=C(COC(=O)Cc1ccc(Br)cc1)Nc1ccc(N2CCOCC2)cc1`: -13% (inactive).
Consider `CCOC(=O)c1c(S(=O)(=O)NCC(=O)Nc2ccc(Cl)c(C(F)(F)F)c2)c(C)n(C)c1C`, for which the Potency is 18.4 µM (active).
`O=c1oc2ccccc2c(=O)c2ccccc12`: the “activity change, negative = growth inhibition” value is 1.66% (inactive).
For `Cc1nn(-c2ccccc2)c2c1C(=O)NC(=O)C(C)(C)C2`, the “activity change, negative = growth inhibition” value is -25.9% (inactive).
Take `C=C(C)COc1ccc(-c2nc(N)ncc2-c2ccccc2OC)c(O)c1`: the “activity change, negative = growth inhibition” value was 20.8% (inactive).
On the same count and under the same terms, next, `Cc1cc(NC(=O)C(C)N2C(=O)c3ccccc3S2(=O)=O)no1` (configuration not stated): 13% (inactive); `CCn1cc(/C=C2/SC(=S)NC2=O)c(C)n1`: -18% (inactive).
For the molecule `Cn1cc[n+](C)c1COc1ccc(C=O)cc1`, the “activity change, negative = growth inhibition” value was -5.51% (inactive).
Same read-out and setting: next, `O=C(Cc1ccc(Cl)cc1)NC1CCS(=O)(=O)C1` (configuration not stated): -2.99% (inactive); `CC(=O)N1CCN(C(=O)Nc2cccc(C(F)(F)F)c2)CC1`: -2.53% (inactive).
As to `CNc1nc(=O)n(C2CCCO2)cc1C` (configuration not stated), the “activity change, negative = growth inhibition” value is -11.7% (inactive).
Still for that read-out and setting: to `O=C(Nc1nnc(C2CC2)s1)C1=NN(C2CCS(=O)(=O)C2)C(=O)CC1` (configuration not stated) belongs 6.84% (inactive); to `CC(Cc1cccs1)N(Cc1ccc(Cl)cc1)C(=O)c1ccncc1` (configuration not stated), -18.9% (inactive).
Regarding `CCOC(=O)C1CCC(CN(Cc2ccc(OC)cc2)S(=O)(=O)c2ccc(F)c(C(=O)Nc3cc(C)ccc3C)c2)CC1` (configuration not stated), the “activity change, negative = growth inhibition” value was -12.5% (inactive).
For the molecule `O=C(NC1CCCC1)C(c1ccco1)N(C(=O)c1csnn1)c1ccccc1` (configuration not stated), the “activity change, negative = growth inhibition” value was -3.07% (inactive).
On the same count and under the same terms, next, `CCCC(C)C(=O)OCC(=O)Nc1c(Br)cc(C)cc1Br` (configuration not stated): 3.63% (inactive).
With `COc1ccc(CC(N)c2csc(NC(=O)Nc3ccc(C(C)C)cc3)n2)cc1` (configuration not stated), the Potency was 6.51 µM (active).
For the molecule `O=C(CNC(=O)COc1ccccc1)NCCc1ccccn1`, the “activity change, negative = growth inhibition” value was 25.9% (inactive).
As for `COc1ccc(/C=N/Nc2nc3ccccc3c(=O)[nH]2)cc1`, the “activity change, negative = growth inhibition” value was -16.4% (inactive).
Same read-out and setting: next, `O=c1c(NCc2cccs2)nccn1-c1ccccc1`: -5.85% (inactive); `CN(c1ccc(C(=O)NCCC2=CCCCC2)cc1)S(C)(=O)=O`: -18.6% (inactive).
Same read-out and setting: to `O=C(Nc1ccc(NC(=O)c2ccco2)c(Cl)c1)c1cccc([N+](=O)[O-])c1` belongs -7.2% (inactive).
On the same count and under the same terms, to `Cc1c(NC(=O)CSCc2ccccc2)cccc1C(=O)O` belongs -1.33% (inactive).
As to `CC1(C(=O)NS(=O)(=O)c2cccc(OC(F)F)c2)CCN1C(=O)C1CC1` (configuration not stated), the Potency result is “inactive”.
On to `O=Cc1c(NCCc2cccc(F)c2)c2ccccc2[nH]c1=O`, for which the “activity change, negative = growth inhibition” value was 1.42% (inactive).
Same read-out and setting: to `COC(=O)c1sccc1NC(=O)c1ccc(Cl)cc1` belongs -0.881% (inactive); to `CC(C)c1ccc(CC(=O)N2CCC2(C)C(=O)NS(=O)(=O)c2ccc(C(C)(C)C)cc2)cc1` (configuration not stated), -11.2% (inactive).
Still for that read-out and setting: next, `O=C(Nc1cccc2ccccc12)N1CCN(Cc2ccc3c(c2)OCO3)CC1`: -19.1% (inactive); `O=C(CCNC(=O)C1CCN(S(=O)(=O)c2ccccc2)CC1)NC1CC1`: 8.25% (inactive).
Still for that read-out and setting: to `O=C(NNC(=O)c1ccccc1[N+](=O)[O-])Nc1ccccc1C(F)(F)F` belongs -6.86% (inactive).
In the case of `O=C(N[C@H]1C/C=C\C(c2ccc(F)cc2)N(Cc2ccccc2)C(=O)C1)OCC1c2ccccc2-c2ccccc21` (some centres not stated), the Potency was 18.4 µM (active).
For the molecule `C=CC[n+]1c(-c2ccc(C)cc2)csc1NNC(=O)Nc1ccccc1`, the Potency is 10.3 µM (active).
As to `CN(C)S(=O)(=O)c1cc(NC(=O)CN2C(=O)NC3(CCCc4ccccc43)C2=O)ccc1Cl` (configuration not stated), the Potency was 16.4 µM (active).
For the molecule `COCCNC(=O)c1onc(CSc2cccc(C)c2)c1C(=O)O`, the “activity change, negative = growth inhibition” value is -1.59% (inactive).
The same measure, in the same setting: next, `O=C1CC[C@@H]2CC3(C[C@@H]4CCN1[C@H]24)Nc1cc([N+](=O)[O-])ccc1NC3=NC1CCCCC1` (some centres not stated): 2.6% (inactive); `O=C(CNC(=O)c1ccccc1F)c1ccc(Br)cc1`: 11.2% (inactive).
Same read-out and setting: to `C[C@@H]1CN([C@H](C)CO)C(=O)CCCn2nncc2CO[C@@H]1CN(C)S(=O)(=O)c1cccc(C#N)c1` belongs -19.4% (inactive).
For the molecule `O=S(=O)(Nc1ccc(-c2ccc(N3CCOCC3)nn2)cc1)c1cc(Cl)ccc1Cl`, the “activity change, negative = growth inhibition” value was -17.8% (inactive).
Same read-out and setting: next, `Cc1cc(C)nc(N/N=C/c2ccncc2)n1`: 10.1% (inactive).
For the molecule `CCCCNC(=S)N/N=C1\CCCCc2ccccc21`, the Potency was 23.1 µM (active).
Same read-out and setting: to `CCn1c(/C=C/c2ccc([N+](=O)[O-])o2)nc2ccccc2c1=O` belongs 1.3 µM (active).
